Measured values from PubChem BioAssay AID1851 (National Center for Advancing Translational Sciences (NCATS), 2009).
Several values for one entry are separate records, joined by “and”; a condition that tells them apart may be missing. Equal values may be shown once. Out of some 16,000 compounds screened, about 5,700 (36%) were called active. Inconclusive results (about 24%) are left out. Calls come from the whole dose curve; as a rule, active = well fitted curve in the direction sought with a large enough effect; inconclusive = small, poorly fitted or top-dose-only effect, or effect the other way; inactive = no such curve, though single readings can be large or run the other way. The list shows a part of the results.

What follows are compounds tested against Cytochrome P450 1A2 (Homo sapiens) (UniProt P05177) (assay: Cytochrome panel assay with activity outcomes). Conditions: recombinant CYP, pro-luciferin dealkylation, luminescence, p450-cyp1a2; series mostly up to 57.1 µM.
Chain of Cytochrome P450 1A2 (Homo sapiens) (P05177 whole entry, looked up): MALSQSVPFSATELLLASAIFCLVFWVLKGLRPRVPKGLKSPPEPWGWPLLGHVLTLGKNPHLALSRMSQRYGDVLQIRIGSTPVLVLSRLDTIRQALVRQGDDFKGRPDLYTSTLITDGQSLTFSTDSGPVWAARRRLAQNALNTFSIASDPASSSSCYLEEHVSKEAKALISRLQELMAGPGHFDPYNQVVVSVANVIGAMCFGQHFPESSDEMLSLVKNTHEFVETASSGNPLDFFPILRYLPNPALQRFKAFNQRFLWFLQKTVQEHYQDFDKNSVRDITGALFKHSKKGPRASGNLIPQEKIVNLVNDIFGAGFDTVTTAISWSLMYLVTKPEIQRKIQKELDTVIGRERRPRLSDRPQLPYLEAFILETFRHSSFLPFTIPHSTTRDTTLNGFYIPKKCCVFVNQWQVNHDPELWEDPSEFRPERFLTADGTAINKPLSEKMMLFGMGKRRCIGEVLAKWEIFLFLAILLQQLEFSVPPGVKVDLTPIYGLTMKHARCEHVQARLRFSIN
% is set by controls: 0 for no effect and ±100 for the full control effect.

| Compound | AC50 | activity, negative = inhibition |
| --- | --- | --- |
| CC(=O)N1CCC2(CC1)CCN(c1ccncc1)CC2 | inactive |  |
| C[C@H](O/N=C1/[C@H]2O[C@@H]2[C@@H](O)[C@H]2[C@H]1CCn1c(=O)n(-c3ccccc3)c(=O)n12)c1cn([C@H](CO)Cc2ccccc2)nn1 |  | -6.4% [at 11.4 µM] (inactive) and 3.91% [at 11.4 µM] (inactive) |
| COc1cc2c(cc1OC)-c1cc3ccc(OC)c(OC)c3c[n+]1CC2 |  | -11.4% [at 25.6 µM] (inactive) |
| CCOC(=O)N1CCN(C(=O)CNS(=O)(=O)c2cccs2)CC1 | inactive |  |
| O=C1CC(c2ccc3c(c2)OCO3)CN1 (stereo not given) | 12600 nM (active) |  |
| COc1ccc(CCNC(=O)CCN2C(=O)COc3ccc(C)cc32)cc1OC | inactive |  |
| Cc1cc(C)cc(-n2c(C)cc(C=C(C#N)C#N)c2C)c1 | inactive |  |
| COc1ccc2[nH]cc(CCNc3ccnc(-c4cccc(NS(C)(=O)=O)c4)n3)c2c1 | 1580 nM (active) |  |
| COc1ccc(NC(=O)CC2C(=O)N(c3cccc(OC)c3)C(=O)N2C2CCCCC2)cc1 (stereo not given) | inactive |  |
| O=C(NCC(=O)N(c1ccccc1)C(C(=O)NC1CCCC1)c1cccnc1)c1cccs1 (stereo not given) | inactive |  |
| c1cncc(CNc2ncn[nH]2)c1 |  | -7.88% [at 11.4 µM] (inactive) |
| COc1ccc(N2CCC(CNC(=O)Nc3ccc(OC)cc3OC)C2)cc1 (stereo not given) | 12600 nM (active) |  |
| CCOCC(=O)Nc1c(C(=O)Nc2ccccc2OC)oc2ccccc12 | 398 nM (active) |  |
| CCOC(=O)CSc1nc2c(cnn2-c2ccc(C)cc2)c(=O)[nH]1 | 562 nM (active) |  |
| CC1=NN(c2ccc(C)cc2C)C(=O)C1C(c1ccccc1)C1C(=O)N(c2ccc(C)cc2C)N=C1C (stereo not given) | inactive |  |
| N=C(N)SCc1cccc(-c2nc3ccccc3c(=O)o2)c1 |  | -10.3% [at 2.29 µM] (inactive) |
| Cc1ccnc(N2C(=O)C3C4CC(C(Br)C4Br)C3C2=O)c1 (stereo not given) | inactive |  |
| O=C(NNc1nc2ccccc2s1)C1CC1 | 20000 nM (active) |  |
| CCC(=O)Nc1ccc(C(=O)OCC(=O)c2ccc(C)c([N+](=O)[O-])c2)cc1 | inactive |  |
| C[C@]1(O)CC[C@H]2[C@H]3CC=C4N5CCN=C5CC[C@@]4(C)[C@H]3CC[C@@]21C |  | -12.8% [at 2.29 µM] (inactive) |

| Compound | AC50 | activity, negative = inhibition |
| --- | --- | --- |
| COc1cccc(-c2nc(NCCNC(C)=O)c3ccccc3n2)c1 | 2510 nM (active) |  |
| C=CC[C@@H](C(=O)O)c1ccccc1 |  | 0.428% [at 11.4 µM] (inactive) |
| Cc1nc(NS(=O)(=O)c2ccccc2C)c2c3c(sc2n1)CCC3 | 3160 nM (active) |  |
| COC(=O)[C@H](CCSC)NC(=O)NCc1ccccc1F | inactive |  |
| Nc1ccc(Nc2ccccc2)cc1 | 12600 nM (active) |  |
| Cc1onc(-c2ccccc2Cl)c1C(=O)NCC(=O)O | inactive |  |
| CCN(CC)N=Nc1[nH]nc2nc(C)cc(C)c12 | 2510 nM (active) |  |
| c1cncc(CNc2nc(-c3ccoc3)nc3ccccc23)c1 | 398 nM (active) |  |
| CN(CC(=O)O)Cc1oc(CO)cc(=O)c1O |  | -18.3% [at 11.4 µM] (inactive) |
| COc1ccccc1CN1CCC2(CC1)CCN(C(=O)c1ccco1)CC2 | inactive |  |
| CN(Cc1ccco1)c1ncncc1-c1cccnc1 | 5010 nM (active) |  |
| O=C(NNS(=O)(=O)c1ccc(Cl)cc1)C1CCN(Cc2ccccc2)CC1 | inactive |  |
| CCOC(=O)C1=C(N)n2c(s/c(=C/c3ccccc3)c2=O)=C(C(=O)OCC)C1c1ccccc1 (stereo not given) | inactive |  |
| O=C(c1csnn1)N1CCC2(CC1)CN(C(c1ccccc1)c1ccccc1)C2 | inactive |  |
| O=C(c1ccc2c(=O)n(CC3CCCO3)c(=S)[nH]c2c1)N1CCN(c2ccccc2)CC1 (stereo not given) | inactive |  |
| CCCOc1ccc(/C=C/C(=O)Nc2ccc([N+](=O)[O-])cc2C)cc1 | inactive |  |
| COc1ncc2nc(-c3ccccc3)c(=O)n(-c3ccccc3)c2n1 | 2000 nM (active) |  |
| O=C1/C(=C\c2ccccn2)SC(=S)N1Nc1ncc(C(F)(F)F)cc1Cl | 8910 nM (active) |  |
| Cc1c(N(C)CS(=O)(=O)O)c(=O)n(-c2ccccc2)n1C | inactive |  |
| O=C(CCc1ccc(S(=O)(=O)NC2CCCCC2)cc1)N(Cc1ccccc1)Cc1ccccc1 | 1580 nM (active) |  |

| Compound | AC50 | activity, negative = inhibition |
| --- | --- | --- |
| O=c1c(-c2nnc(SCc3ccc(Cl)c(Cl)c3)o2)cccn1Cc1ccccc1 | inactive |  |
| Clc1ccc(CN2CCCN(Cc3ccc(Cl)cc3)C2c2cc3ccccc3c3ccccc23)cc1 | 794 nM (active) |  |
| CN1C(=C2C(=O)OC(C)(C)OC2=O)Sc2ccccc21 | 11200 nM (active) |  |
| COc1ccccc1C1=NOC(COC(=O)c2ccc3ccccc3n2)C1 (stereo not given) | 14100 nM (active) |  |
| Cc1ccc(CCN2CC(C(=O)NCCN3CCCCCC3)CC2=O)cc1 (stereo not given) | inactive |  |
| S=C1N(c2ccccc2)C(c2ccc(Cl)cc2)N2CCCN12 (stereo not given) | 4470 nM (active) |  |
| OC1CC2CC[C@H](C1)N2CCCN1c2ccccc2Sc2ccc(Cl)cc21 (stereo not given in full) |  | -12.5% [at 11.4 µM] (inactive) |
| N[C@@H](Cc1ccc(O)c(O)c1)C(=O)O | inactive |  |
| Nc1ncnc2c1nc(Sc1ccc(Cl)cc1)n2[C@@H]1O[C@H]2COP(=O)(O)O[C@@H]2[C@H]1O | inactive |  |
| Cc1ccccc1[C@@H](OCCN(C)C)c1ccccc1 | inactive |  |
| CC(Sc1nc(-c2ccccc2)cc(C(F)(F)F)n1)C(=O)N1CCCCC1 (stereo not given) | 8910 nM (active) |  |
| O=C(O)CCC(=O)N1CCc2cc(S(=O)(=O)NCc3cccs3)ccc21 | inactive |  |
| COc1ccc(C(=O)N2CCC3(CC2)CCN(C(c2ccccc2)c2ccccc2)CC3)cc1 | inactive |  |
| COc1ccc(NC(=O)NCc2cccn2C)c(OC)c1 | 15800 nM (active) |  |
| O=C(O)CCC(=O)CCC(=O)c1ccccc1 | inactive |  |
| Cc1cc(C)cc(N2C(=O)CC(Sc3nnnn3-c3ccccc3)C2=O)c1 (stereo not given) | inactive |  |
| COc1ccccc1CNc1ccnc(-c2ccccc2Cl)n1 | 5010 nM (active) |  |
| COc1cccc(C(=O)N(C)c2nnc(-c3ccncc3)s2)c1 | 12600 nM (active) |  |
| CCS(=O)(=O)c1ccc2c(c1)N(S(C)(=O)=O)CC(C(=O)NCCOC)O2 (stereo not given) | inactive |  |
| Cc1ccccc1C(=O)N1CCN(c2ccc([N+](=O)[O-])c(N3CCOCC3)c2)CC1 | inactive |  |
